Experimental data from PubChem BioAssay AID624464 (National Center for Advancing Translational Sciences (NCATS), 2012).
Hit rate of the full screen: of about 360,000 compounds, about 810 (0.23%) were called active. Cut-off read from the data, not from the text of the source: active = potentiation above about 50%; inconclusive = mostly about 30% to 49%; inactive = weaker than that. For the sample, actives were picked, then their nearest neighbours and some compounds at random.

Each molecule was assayed against D(2) dopamine receptor (Homo sapiens) (UniProt P14416) (assay: Beta-Arrestin HTS for Positive Allosteric Modulators of the Human D2 Dopamine Receptor: Potentiators). Settings: DiscoveRx D2 beta-arrestin cells, luminescence, 90 min; active compounds read high; 100% = 57 uM dopamine signal.
Description: There is great interest in identifying small molecule ligands for G-protein coupled receptors (GPCRs) as nearly 50% of all FDA-approved drugs target these important receptor proteins. […] Amongst the dopamine receptors (DARs), the D2 is arguably one of the most validated drug targets in neurology and psychiatry. For instance, all receptor-based antiparkinsonian drugs primarily work via stimulating the D2 DAR, whereas all FDA-approved antipsychotic agents are antagonists of this receptor. The D2 DAR is also therapeutically targeted in other disorders such as restless legs syndrome, tardive dyskinesia, Tourette's syndrome, and hyperprolactinemia.
To this end, a miniaturized qHTS screen was developed to be screened against the Molecular Libraries Small Molecule Repository (MLSMR). This assay seeks to identify potentiators against the D2 DAR.
NIH Molecular Libraries Probe Production Network [MLPCN]
NIH Chemical Genomics Center [NCGC]
PI Name: David Sibley, National Institutes of Neurological Disorders and Stroke
DiscoveRx D2 cells were thawed from frozen stock and seeded at 2,100 cells/ 3 uL/well media (DiscoveRx Plating Reagent 2) with MultiDrop Combi dispenser (Thermo Scientific, Logan, UT) onto white tissue culture treated 1536-well Aurora plates (Brooks Automation, Chelmsford, MA) and allowed to attach overnight at 37 deg C, 5% CO2. Next, 23 nL/well of compound solutions in DMSO were added with a pintool transfer (Kalypsis, San Diego, CA). As the positive control, 1 uL/well dopamine (EC100, 57 uM final concentration) diluted in buffer (HBSS + 10 mM HEPES + SMB + 0.1 %Tween-20) was dispensed to 1 column of each plate. EC20 (Dopamine at 50 nM final concentration) was dispensed to the rest of the plate except columns 1 &2 which were used as negative control (EC=0, buffer only), 1 uL/well as well. The cells were stimulated by compounds and dopamine for 90 minutes at 37 deg C, 5% CO2, after which 1.5 uL/well of DiscoveRx detection reagent was added with BioRAPTR FRD dispenser. The detection reagent was prepared by mixing of Galacton Star Substrate, Emerald II solution and PathHunter buffer (supplied by the assay kit) together at 1:5:19 proportion accordingly just prior to dispensing. The plates were incubated at ambient temperature for 1 hour and then the luminescent signal was read on ViewLux plate reader (PerkinElmer, Waltham, MA).

D(2) dopamine receptor (Homo sapiens), sequence (P14416 whole entry, looked up): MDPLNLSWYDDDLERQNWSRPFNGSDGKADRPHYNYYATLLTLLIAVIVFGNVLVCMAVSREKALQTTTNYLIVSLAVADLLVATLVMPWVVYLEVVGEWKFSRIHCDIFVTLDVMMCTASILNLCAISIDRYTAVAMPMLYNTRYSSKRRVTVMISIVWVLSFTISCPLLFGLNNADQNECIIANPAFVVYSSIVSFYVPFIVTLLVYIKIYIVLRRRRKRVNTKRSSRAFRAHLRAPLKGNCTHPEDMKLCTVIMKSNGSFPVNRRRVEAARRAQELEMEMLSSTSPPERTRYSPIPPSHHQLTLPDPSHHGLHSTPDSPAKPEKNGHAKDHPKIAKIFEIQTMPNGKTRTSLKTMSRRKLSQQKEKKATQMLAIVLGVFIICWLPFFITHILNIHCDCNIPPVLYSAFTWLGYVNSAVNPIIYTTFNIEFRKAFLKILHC

Row | Structure (SMILES) | potentiation
1 | COCCCNC(=O)Cn1c(=O)n(Cc2ccccc2Cl)c(=O)c2cc(OC)c(OC)cc21 | -14.1% (inactive)
2 | CCOc1ccc(N2C(=O)CC(N(CCc3ccc(OC)c(OC)c3)C(=S)Nc3ccccc3)C2=O)cc1 (configuration not stated) | -3.21% (inactive)
3 | COC(=O)C(NC(=O)c1ccc(OC)cc1)(Nc1ncc(S(=O)(=O)c2ccc([N+](=O)[O-])cc2)s1)C(F)(F)F (configuration not stated) | 65.4% (active)
4 | O=C(O)CCCC(=O)Nc1ccccc1-n1ccnc1 | -9.58% (inactive)
5 | Cc1nn(CC(=O)Nc2ccc(C#N)cc2)c(C)c1[N+](=O)[O-] | -8.67% (inactive)
6 | O=C(N/N=C/c1ccc([N+](=O)[O-])cc1)c1c[nH]c2ccccc12 | 64.1% (active)
7 | NC1=NC(c2ccc([N+](=O)[O-])cc2)N(c2ccc(F)cc2)C(N)=N1 (configuration not stated) | 0.113% (inactive)
8 | N/C(=N\OC(=O)N1c2ccccc2Sc2ccccc21)c1ccc(Br)cc1 | 86.3% (active)
9 | CCN(CC)P(=O)(Nc1ccc(SC(F)F)cc1)c1ccc(N(C)C)cc1NC(=O)c1ccco1 (configuration not stated) | -7.82% (inactive)
10 | CN1OC[C@@H]2CN(C(=O)C(C)(C)C)[C@H](c3ccc(-n4ccnc4)cc3)C[C@@H]21 | -5.65% (inactive)
11 | COCCn1c(=NC(=O)c2ccccc2[N+](=O)[O-])sc2cc(S(C)(=O)=O)ccc21 | 74.4% (active)
12 | CN(Cc1ccccc1)C(=O)COC(=O)/C=C/c1ccc2c(c1)OCO2 | -10.6% (inactive)
13 | O=c1[nH]c(=S)[nH]c(O)c1/C=C1\C=Nc2ccccc21 | -32.7% (inactive)
14 | O=C1Nc2ccc(Br)cc2/C1=N/N=C/C1=C(N2CCOCC2)C(=C\c2ccccc2)/CC1 | -26.8% (inactive)
15 | CCOc1ccc(OCC(=O)OC(C)C(=O)NC2CCCCC2C)cc1 (configuration not stated) | -13.2% (inactive)
16 | COc1ccc(CCNCc2c(-c3ccccc3)n(C)c3ccccc23)cc1 | -20.4% (inactive)
17 | COc1cccc(N2CC(C(=O)NCc3n[nH]c(=O)c4ccccc34)CC2=O)c1 (configuration not stated) | -3.09% (inactive)
18 | CCO[C@@H]1OC(C(=O)NC2CC2)=C[C@H](C)[C@H]1CCCO | -6.01% (inactive)
19 | CC(C)Cc1nnc(NC(=O)CCC(=O)Nc2ccc3cn[nH]c3c2)s1 | -12.9% (inactive)
20 | Cc1nn(C)c(C)c1S(=O)(=O)N1CCc2ccccc21 | 3.69% (inactive)
21 | Cc1cc(C)cc(C(=O)N(CCc2ccccc2)C2=CC3CCC(C2)N3C)c1 (configuration not stated) | -8.31% (inactive)
22 | Cn1c(=NC(=O)c2ccc3c(c2)OCCO3)sc2cc(S(C)(=O)=O)ccc21 | -10.1% (inactive)
23 | OCC[C@H]1C[C@@H](O)[C@H](O)[C@@]2(OCCc3ccccc32)O1 | -8.36% (inactive)
24 | Cc1ccc2c(c1)C(O)(CC(=O)c1cccnc1)C(=O)N2 (configuration not stated) | -30% (inactive)

Row | Structure (SMILES) | potentiation
25 | COc1ccccc1Cc1c(-c2ccc(Cl)cc2)nc2ccc(Cl)cn12 | -4.81% (inactive)
26 | Cc1cc([N+](=O)[O-])nn1CC(=O)Nc1ccc(Cc2ccncc2)cc1 | -10.7% (inactive)
27 | CC(C)S(=O)(=O)c1csc(NC(=O)Nc2ccc(Cl)cc2)c1Cl | -6.65% (inactive)
28 | N#Cc1ccc(COC(=O)Cn2nnc(-c3ccccc3)n2)cc1 | -0.341% (inactive)
29 | COc1ccc(CN2C(CC(=O)Nc3cccnc3)c3ccc(C(F)(F)F)cc3S2(=O)=O)cc1 (configuration not stated) | -5.81% (inactive)
30 | CCOCC(=O)Nc1ncc(S(=O)(=O)c2ccc([N+](=O)[O-])cc2)s1 | 24.1% (inactive)
31 | CC(C)Nc1nnc(SC(C)C(=O)N(C)C2CCCCC2)s1 (configuration not stated) | -2.23% (inactive)
32 | C=C(C)CSc1nc(N)c2c3c(sc2n1)CCC3 | -7.64% (inactive)
33 | COc1ccc(C(C)(O)c2nc(-c3ccc(C)c(C)c3)cs2)cc1 (configuration not stated) | -10.5% (inactive)
34 | N#Cc1cccc(CSc2nnc(CCCO)n2-c2ccccc2)c1 | -7.69% (inactive)
35 | Nc1nc(CSc2nnnn2-c2ccccc2)nc(Nc2ccccc2)n1 | 4.76% (inactive)
36 | COc1ccc(C(=O)NCCNc2ccc([N+](=O)[O-])cn2)cc1 | -11.5% (inactive)
37 | CC1=NN(c2ccc(Cl)c(C(=O)O)c2)C(=O)/C1=C/c1ccc(-c2ccccc2[N+](=O)[O-])o1 | -7.86% (inactive)
38 | Cc1ccc(S(=O)(=O)NCCc2nnc3ccc(SCc4cccnc4)nn23)cc1 | -34.2% (inactive)
39 | CCCC(=O)N1c2ccc(-c3csc(N)n3)cc2CC1C (configuration not stated) | -21.2% (inactive)
40 | CC1=C(C(=O)N(C(C)C)C(C)C)CC(CC(=O)NCCCCc2ccccc2)C(=O)N1CCC1=CCCCC1 (configuration not stated) | -4.46% (inactive)
41 | COC(=O)[C@]1(C)N[C@H](c2ccc(-c3ccc(Cl)c(Cl)c3)cc2)[C@@H]2C(=O)N(C)C(=O)[C@@H]21 | -3.41% (inactive)
42 | O=C(Oc1ccccc1C(=S)N1CCCCC1)c1cc([N+](=O)[O-])cc([N+](=O)[O-])c1 | 58.7% (active)
43 | COc1ccc(S(=O)(=O)N2CCN(CC(=O)N3CCOCC3)CC2)cc1OC | -5.65% (inactive)
44 | CN1CCC2(CC1)NC(=O)NC2=O | 11.5% (inactive)
45 | O=C(NCCCn1ccnc1)C(=O)NCC1OCCN1S(=O)(=O)c1cc(F)ccc1F (configuration not stated) | -2.44% (inactive)
46 | O=C(CCNS(=O)(=O)c1ccccc1C(F)(F)F)Nc1ccncc1 | 0.0096% (inactive)
47 | COC(=O)c1cccnc1NC(=S)NC(C)C | 2.31% (inactive)
